The source of these data is PubChem BioAssay (EPA / NIEHS).

Values joined by “and” are separate entries in the source; they are usually repeats but may differ in a detail not shown here. Identical values can stand only once. Some compounds were tested as several samples or in several runs, with calls that do not always agree. Active and inactive are the calls of the source. How the source made its calls: active means hit-call score of the fitted dose curve at least 0.9, where 1 is the maximum; inactive means score below 0.9.

In general, AC50 refers to the concentration at which the activity in the assay is half-maximal.

Read-out in the assay: Interleukin-8 (IL8), CXCL8 (gene 3576)
The assay is described as follows: BSK_LPS_IL8: BioMAP Diversity Plus: LPS Assay for Interleukin-8 (IL8) Biomarker Activity (AID 2283078). Conditions: primary human HUVEC with PBMC; actives raise or lower the signal. The method in brief:
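ELISA read-out of IL-8 after 24 h chemical treatment of LPS-activated endothelial/PBMC human primary co-cultures. Changes either up or down relative to DMSO; overt cytotoxicity checked by sulforhodamine B staining in parallel wells.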
As to `O=C(O)CCC(F)(C(F)(F)F)C(F)(F)F`, the outcome was inactive.

For the compound `CC(C)CCCCCCOC(=O)c1ccccc1C(=O)OCCCCCCC(C)C`, the outcome was inactive. On the same count and under the same terms, for `Oc1c(I)cc(I)cc1I` the value was “inactive”. On to `O=C(O)C(F)(F)C(F)(F)C(F)(F)C(F)(F)C(F)(F)C(F)(F)C(F)(F)C(F)(F)C(F)(F)C(F)(F)F`, for which the AC50 was 33.8 µM (active) and 2.03 µM (active); the result was inactive. Take `CCC(=O)C(CC(C)N(C)C)(c1ccccc1)c1ccccc1` (centres undefined): the outcome was inactive. Turning to `CCCCCCCCc1ccc(O)cc1`, the AC50 was 36.5 µM (active). In the case of `NC(=O)O`, the result was inactive. For `Nc1ccc(-c2ccc(N)c(Cl)c2)cc1Cl`, the outcome was inactive.

For `CC1(C)Cc2cccc(O)c2O1`, the result was inactive. On to `C=C(C)C(=O)[O][Sn]([CH2]CCC)([CH2]CCC)[CH2]CCC`, for which the half-maximal activity concentration (AC50) was 0.38 µM (active). Consider `CCCCCCCCC(=O)NCc1ccc(O)c(OC)c1`, for which the outcome was inactive. Still for that read-out and setting: for `COC(=O)c1sccc1S(=O)(=O)NC(=O)Nc1nc(C)nc(OC)n1` the value was “inactive”; for `O=c1[nH]c(=O)[nH]c(=O)[nH]1`, “inactive”; for `CCOP(=S)(OCC)SCSP(=S)(OCC)OCC`, “inactive”. For the compound `O=Cc1cccc(Oc2ccccc2)c1`, the result was inactive.

`COc1cc(-c2ccc(N)c(OC)c2)ccc1N`: the result was inactive. `COP(=S)(OC)Oc1ccc(S(=O)(=O)N(C)C)cc1`: the result was inactive. Take `C(=NC1CCCCC1)=NC1CCCCC1`: the AC50 was 30.9 µM (active). Take `O=[N+]([O-])c1ccc(O)c([N+](=O)[O-])c1`: the result was inactive. Turning to `CCC(C)(C)c1ccc(O)c(C(C)(C)CC)c1`, the AC50 was 28.1 µM (active).

In the case of `O=C(O)C(Cl)(Cl)Cl`, the result was inactive. The same measure, in the same setting: for `Oc1cccc2cccnc12` the value was “inactive”; for `Cn1sc(Cl)cc1=O`, “inactive”. Turning to `ClCC(Cl)CCl`, the outcome was inactive. Turning to `OCc1ccco1`, the result was inactive. Take `O=C(OC1CCCCC1)c1ccccc1C(=O)OC1CCCCC1`: the AC50 was 20.9 µM (active). `O=S(=O)(c1ccc(Cl)cc1)c1ccc(Cl)cc1`: the outcome was inactive. Regarding `COC[C@H](C)N(C(=O)CCl)c1c(C)csc1C`, the result was inactive.

As for `CN(C)N=O`, the result was inactive. Consider `O=C1C2(Cl)C3(Cl)C4(Cl)C(Cl)(Cl)C5(Cl)C3(Cl)C1(Cl)C5(Cl)C24Cl` (centres undefined), for which the AC50 is 14.5 µM (active). Turning to `COP(=S)(OC)Oc1ccc(Sc2ccc(OP(=S)(OC)OC)cc2)cc1`, the AC50 is 3.97 µM (active). Still for that read-out and setting: for `CC(=O)C(Cl)C(=O)N(C)C` (centres undefined) the value was 13.6 µM (active).

With `CCN1CCC2(CC1)COc1cc3c(cc12)N(C(=O)c1ccc(-c2ccc(-c4nnc(C)o4)cc2C)cc1)CC3`, the AC50 was 14.1 µM (active).
